Screening data as filed in PubChem BioAssay.
A selection: hits, their analogues and other compounds. The true share with any hit is near 4.1%.
BH1578 lux ind – induces V. cholerae light production without autoinducers | V. cholerae BH1578 lux reporter, luminescence, 6 h | activation, % at 18.7 µM | 350,000 tested, 0.16% active | AID 588436; in the data active = activation mostly above about 9.7%, no sharp cut-off
GDH-TPI counter-1 – inhibits GDH-TPI coupling enzymes, artifact for Mtb FBA screen; AID 588335; 360,000 tested, 1.2% active; inhibition, % at 4.8 µM; GDH-TPI coupled enzyme counterscreen, NADH absorbance; in the data active = inhibition above about 30%;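 also: 0% = DMSO wells and 100% = wells lacking the enzyme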
UGM FP inh – blocks M. tuberculosis UGM enzyme | P9WIQ1 | purified UGM, fluorescence polarization probe displacement | inhibition, % at 10 µM | 320,000 tested, 0.06% active | AID 504406; in the data active = inhibition above about 10%, passing the limit was not always enough
Target sequence (P9WIQ1 whole entry, looked up): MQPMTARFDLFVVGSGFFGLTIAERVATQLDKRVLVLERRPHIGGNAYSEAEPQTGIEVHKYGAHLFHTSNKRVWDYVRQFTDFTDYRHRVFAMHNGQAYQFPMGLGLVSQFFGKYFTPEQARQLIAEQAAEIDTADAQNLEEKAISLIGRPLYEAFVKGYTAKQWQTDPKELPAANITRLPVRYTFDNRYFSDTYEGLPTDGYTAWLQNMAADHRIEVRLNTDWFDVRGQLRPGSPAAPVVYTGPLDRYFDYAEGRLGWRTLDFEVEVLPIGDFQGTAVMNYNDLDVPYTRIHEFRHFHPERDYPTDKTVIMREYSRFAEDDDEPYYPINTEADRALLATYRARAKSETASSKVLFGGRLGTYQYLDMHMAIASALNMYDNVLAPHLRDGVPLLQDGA
RecA intein inh – Mtb RecA intein splicing inhibition; P9WHJ3; cell-free RecA intein splicing, fluorescence; inhibition, % (no concentration beside the values); 290,000 tested, 0.75% active; AID 2221; in the data active = inhibition above about 30%;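 also: 0% = vehicle wells and 100% = reference inhibitor control wells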
Rv3671c protease – Rv3671c (M. tuberculosis) protease inhibition; P9WHR9; inhibition, % at 5.96 µM; 320,000 tested, 0.048% active; in the data active = inhibition above about 38%;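 also: extracellular domain of Rv3671c used as enzyme; 0% = enzyme with DMSO and 100% = no enzyme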
Mtb FBA inh – inhibits M. tuberculosis FBA enzyme. P9WQA3. purified M. tuberculosis FBA, fluorescence read-out. inhibition, % at 1 µM. 360,000 tested, 2.3% active. AID 588726;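 also: 0% = vehicle and 100% = reference inhibitor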
Target sequence (P9WQA3 whole entry, looked up): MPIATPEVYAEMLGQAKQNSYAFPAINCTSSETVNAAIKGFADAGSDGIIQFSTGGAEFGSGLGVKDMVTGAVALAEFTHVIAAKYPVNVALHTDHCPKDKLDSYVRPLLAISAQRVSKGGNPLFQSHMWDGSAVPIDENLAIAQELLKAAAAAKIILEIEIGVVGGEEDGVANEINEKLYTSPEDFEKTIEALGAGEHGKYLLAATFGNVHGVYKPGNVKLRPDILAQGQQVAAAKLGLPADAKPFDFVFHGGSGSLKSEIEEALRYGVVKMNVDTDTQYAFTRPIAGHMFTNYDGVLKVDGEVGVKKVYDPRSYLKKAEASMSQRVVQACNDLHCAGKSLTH
Mtb FBA inh conf – confirmation of M. tuberculosis fructose-bisphosphate aldolase inhibitors; purified M. tuberculosis FBA, fluorescence read-out; AID 651616; inhibition, % at 1 µM; 5,600 tested, 78% active; shares compounds with Mtb FBA inh;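 also: 0% = vehicle wells and 100% = reference inhibitor wells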
GDH-TPI counter-2 – inhibits GDH-TPI coupling enzymes, flagging Mtb FBA hits; inhibition, % at 1 µM; GDH-TPI coupled enzyme counterscreen, fluorescence; 5,600 tested, 81% active; shares compounds with Mtb FBA inh; AID 652141; in the data active = inhibition above about 10%
* marks the source's active call; other numbers are inactive results; i = inactive; x = no result shown; + = active, no number. Rule as the data show it, unless noted: active = inhibition above about 27%; inactive = the rest.

SMILES | BH1578 lux ind | GDH-TPI counter-1 | UGM FP inh | RecA intein inh | Rv3671c protease | Mtb FBA inh | Mtb FBA inh conf | GDH-TPI counter-2
COc1ccccc1CNC(=O)c1ccccc1NS(C)(=O)=O | -0.1 | -7.5 | x | -0.8 | -0.4 | 29.5* | 101.9* | 79.8*
CCn1nnc(NC(=O)c2cccc(-c3cc4ccccc4oc3=O)c2)n1 | -0.3 | 19.4 | 0.7 | 0.0 | -1.2 | 48.5* | 153.4* | 118.5*
O=C(CCN1C(=O)c2cccc3cccc(c23)C1=O)NC1CCS(=O)(=O)C1 (stereo unspecified) | 0.0 | 29.7 | 0.4 | 1.1 | 5.5 | 38.8* | + | +
CCC(C)NC(=O)c1cc(-c2cccs2)nc2ccccc12 (stereo unspecified) | i | 21.0 | 0.1 | -0.1 | 2.4 | 94.5* | 101.5* | 91.8*
Cc1ccc(S(=O)(=O)N(C)[C@H]2C[C@H]3c4[nH]c5ccccc5c4CCN3C[C@H]2[C@H](C)O)cc1 | x | x | x | x | x | 4.6 | x | x
FC(F)(F)c1cccc(-c2ccn3ncnc3n2)c1 | 1.6 | 0.0 | -1.2 | -0.8 | 18.5 | 33.4* | -12.3 | -6.0
Oc1ccc(/C=N/Nc2ccc(C(F)(F)F)cn2)cc1 | -0.9 | 18.9 | 0.6 | -3.4 | 8.1 | -1.5 | x | x
CCOC(=O)C1=C(C)OC(N)=C(C#N)C1c1ccc(OC)c(CSc2ccccn2)c1 (stereo unspecified) | -0.3 | 17.4 | 1.5 | 5.0 | 4.8 | 5.4 | x | x
Nc1ccccc1C(=O)NCCCN1CCN(c2cccc(Cl)c2)CC1 | -0.6 | 1.1 | 0.1 | 3.1 | -5.3 | 54.1* | 68.7* | 71.7*
O=C(c1ccc(-c2ccccc2Cl)o1)N1CCN(S(=O)(=O)c2cccs2)CC1 | i | 3.6 | 0.0 | 11.0 | -13.9 | 1.2 | x | x
Cc1ccc(-c2cn3c(n2)CCCC3)cc1 | -0.3 | -5.5 | -3.4 | 0.0 | -0.9 | 37.9* | + | 158.9*
COc1ccc(NC(=O)CCNC(=O)c2ccc([N+](=O)[O-])cc2)cc1S(=O)(=O)N1CCCCC1 | -12.5 | 0.7 | x | x | x | 3.5 | x | x
CN(C(=O)C(C)(C)C)[C@H]1C[C@H]2c3[nH]c4ccccc4c3CCN2C(=O)[C@H]1CO | i | 21.3 | x | x | x | 79.2* | + | +
COc1ccc(-c2cc(NC=O)c3ncc(-c4cccc(C(F)(F)F)c4)n3c2)cc1OC | 0.2 | 8.9 | x | x | x | 7.1 | x | x
Cc1cccc2[nH]c3c(N4CCN(C(=O)c5ccco5)CC4)ncnc3c12 | -1.4 | 17.2 | -0.9 | 1.8 | -20.2 | 44.0* | 57.9* | 42.4*
CCNC(=O)C(=O)NCC(c1ccc2c(c1)OCO2)N1CCOCC1 (stereo unspecified) | -2.0 | 9.5 | -0.5 | 2.6 | -4.1 | 6.3 | x | x
CCOC(=O)N1CCC(NC(=O)CC2C(=O)NCCN2Cc2cccc(F)c2F)CC1 (stereo unspecified) | i | 1.4 | -0.8 | -0.3 | -0.6 | -3.5 | x | x
CC(N)c1csc(Nc2ccc(C(=O)NCCO)cc2)n1 (stereo unspecified) | -0.4 | -1.8 | x | x | x | 0.3 | x | x
CCOc1ccc(-c2cc(C(=O)OC)nc3c2c(=O)n(C)c(=O)n3C)cc1 | i | 8.8 | -0.4 | -1.8 | 1.3 | 32.8* | 118.2* | 90.8*
COCCCNC(=O)c1ccc2c(=O)n(CC3CCCO3)c(=S)[nH]c2c1 (stereo unspecified) | i | 8.7 | 1.5 | -0.5 | -0.2 | 2.1 | x | x
O=C(NCC1CCCO1)C1CC(=O)N(c2ccc(Cl)cc2)C1 (stereo unspecified) | -0.3 | 6.8 | -0.3 | -2.4 | 1.1 | 3.9 | x | x
Cc1[nH][nH]c(=O)c1C(c1ccc(-c2ccc(C(=O)O)cc2)o1)c1c(C)[nH][nH]c1=O | 0.1 | 0.3 | x | x | x | -6.5 | x | x
N#Cc1nc(COc2ccccc2)oc1N1CCCCCC1 | -0.3 | 1.4 | 3.6 | 3.4 | -9.4 | -2.7 | x | x
COc1ccc(-c2cc(C(F)(F)F)nc(SCC(=O)N3CCOCC3)n2)cc1OC | 0.0 | 22.3 | 0.6 | -1.0 | 1.7 | 1.8 | x | x
CCC(C)(C)NC(=S)Nc1ccc(-c2nc3ccc(C)cc3s2)cc1 | -0.1 | 28.3 | -0.6 | -6.3 | -12.6 | 91.9* | 1.9 | -3.0
SMILES | BH1578 lux ind | GDH-TPI counter-1 | UGM FP inh | RecA intein inh | Rv3671c protease | Mtb FBA inh | Mtb FBA inh conf | GDH-TPI counter-2
Nc1nc2nccc(-c3cccnc3)n2n1 | -0.2 | 19.2 | 1.5 | 2.1 | -7.2 | 64.5* | -8.5 | -4.9
NC(=O)c1cccc2cc3ccccc3cc12 | -0.5 | 4.2 | 4.2 | -22.9 | -10.7 | 36.6* | 9.2 | 6.1
Cc1[nH]n(-c2ccccc2)c(=O)c1/C=N/O | -0.5 | 7.8 | -0.3 | 8.3 | -12.6 | -2.2 | x | x
COC(=O)c1ccc2[nH]c(C)cc(=O)c2c1 | -0.1 | 11.0 | 0.6 | -0.6 | -10.3 | 33.7* | 95.3* | 84.5*
COc1ccc(-n2c(N)c(C(=O)NCC3CCCO3)c3nc4ccccc4nc32)c(OC)c1 (stereo unspecified) | -4.2 | 14.8 | 3.2 | -3.1 | -8.3 | 104.2* | 73.0* | 70.7*
COc1ccccc1CC(NC(C)=O)C(=O)NC1CCN(C(=O)c2cccc(Cl)c2)CC1 (stereo unspecified) | -0.4 | -9.0 | -1.8 | -1.7 | 11.9 | -4.5 | x | x
Cc1[nH]n(-c2ccc(Cl)cc2)c(=O)c1C(=O)c1ccccc1 | -0.2 | 7.3 | -0.1 | 3.2 | -1.4 | 0.6 | x | x
COC(c1ccccc1)c1nnc(CCC(=O)N(C)CCCC2CCCC2)o1 (stereo unspecified) | -0.3 | 3.1 | -3.3 | 3.1 | 4.3 | 28.3* | 123.3* | 100.0*
COc1ccc(-c2cc3nc(NCCCN(C)C)n(C)c(=O)c3s2)cc1OC | -0.7 | 19.9 | x | x | x | 46.8* | 128.7* | 86.3*
N#Cc1nc(COc2ccccc2)oc1N1CCOCC1 | -0.3 | 2.9 | -2.6 | -1.2 | -0.6 | -4.3 | x | x
Brc1c(CSc2nncn2-c2ccccc2)nc2ncccn12 | -5.6 | 18.6 | 1.3 | -1.2 | -5.2 | 83.3* | 103.2* | 74.6*
O=C(CNC(=O)C1CCCCC1)OCc1cc(=O)oc2ccc3ccccc3c12 | i | 10.1 | -1.8 | -1.3 | 9.1 | 43.4* | 2.9 | -2.8
O=C(N/C(=C\c1cccnc1)c1nc2ccccc2[nH]1)c1cccc(Br)c1 | -0.2 | 21.5 | -0.8 | 1.3 | -2.1 | -0.6 | x | x
CC12CCC(C(N)C1=O)C2(C)C (stereo unspecified) | -3.4 | -8.2 | x | x | x | 0.5 | x | x
O=C(NCCN1CCOCC1)c1ccc(Cl)cc1O | -0.2 | 3.9 | -2.0 | -0.8 | -6.6 | 0.6 | x | x
CCOc1ccc2[nH]c3c(NCC(C)C)ncnc3c2c1 | i | 1.1 | 0.0 | 3.6 | -0.4 | 76.8* | 125.8* | 110.0*
Cc1nc(C(F)(F)F)ccc1C(=O)N1CCC1(C)C(=O)NS(=O)(=O)c1ccc2c(c1)CCO2 (stereo unspecified) | i | 5.8 | x | x | x | -1.6 | x | x
CC(C)NC(=O)COC(=O)c1ccc(Cl)c(S(=O)(=O)N2CCCC2)c1 | i | 7.3 | -1.7 | x | 2.1 | 39.6* | 123.7* | 95.4*
CCN1CCCC1CNC(=O)c1[nH]c2ccc(OC)cc2c1C (stereo unspecified) | 0.5 | 8.3 | 4.2 | 1.1 | 3.0 | 45.0* | + | +
C=CCn1c(SCC(=O)N(CC)C2CCS(=O)(=O)C2)nc2cc(C(=O)O)ccc2c1=O (stereo unspecified) | i | 4.8 | -2.1 | x | 0.3 | 32.2* | 111.0* | 89.2*
Oc1cccc2c(NC(=S)Nc3ccc(SC(F)F)cc3)cccc12 | -0.2 | 3.9 | 2.3 | 13.8 | 1.0 | 30.3* | + | +
O=[N+]([O-])c1ccc(S(=O)(=O)NN=CCCc2ccccc2)cc1 | i | 4.7 | x | x | x | 4.1 | x | x
